Inconclusive results are not listed. A call without a number means that no potency is given here. Active and inactive are the calls of the source. Unless noted, calls come from the whole dose curve.
Columns and labels:
[1] = target: Protein phosphatase 1D (Homo sapiens) (UniProt O15297); experiment: RapidFire Mass Spectrometry qHTS Assay for Modulators of WT P53-Induced Phosphatase 1 (WIP1) (AID 1347424; active = well fitted curve in the direction sought with a large enough effect; an effect the other way counts as inactive or inconclusive;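 note: amount of dephosphorylated VEPPL-S-QETFS peptide product formed by WIP1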; note: potency is the fitted concentration of half-maximal effect); conditions: WIP1 dephosphorylation of phosphopeptide, RapidFire MS; series mostly up to 63 µM
Chain of Protein phosphatase 1D (Homo sapiens) (O15297 whole entry, looked up): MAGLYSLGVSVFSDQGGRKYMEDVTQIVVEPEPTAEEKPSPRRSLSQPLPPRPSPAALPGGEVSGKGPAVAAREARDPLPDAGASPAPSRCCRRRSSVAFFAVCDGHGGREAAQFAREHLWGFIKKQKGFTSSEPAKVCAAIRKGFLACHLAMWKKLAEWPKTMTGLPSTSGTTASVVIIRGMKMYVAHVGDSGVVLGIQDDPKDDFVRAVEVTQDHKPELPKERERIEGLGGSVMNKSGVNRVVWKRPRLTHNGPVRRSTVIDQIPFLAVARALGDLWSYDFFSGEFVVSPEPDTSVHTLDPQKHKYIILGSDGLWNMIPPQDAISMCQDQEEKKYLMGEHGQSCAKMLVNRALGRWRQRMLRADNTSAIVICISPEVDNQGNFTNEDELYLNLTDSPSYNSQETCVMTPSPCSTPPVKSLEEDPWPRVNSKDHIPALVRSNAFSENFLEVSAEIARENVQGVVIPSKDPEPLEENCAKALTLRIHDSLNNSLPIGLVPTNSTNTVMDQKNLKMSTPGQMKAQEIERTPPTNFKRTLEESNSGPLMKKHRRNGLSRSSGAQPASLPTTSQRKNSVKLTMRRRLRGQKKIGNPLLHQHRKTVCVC
In short: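 Mass-spectrometric measurement of dephosphorylated peptide after a 5 min room-temperature reaction of 10 nM WIP1 with 2 uM phosphopeptide, following 1 h compound preincubation in 30 mM MgCl2 buffer.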

[2] = target: Protein phosphatase 1D (Homo sapiens) (UniProt O15297); experiment: Rhodamine-PBP qHTS Assay for Modulators of WT P53-Induced Phosphatase 1 (WIP1) (AID 1347425; active = well fitted curve in the direction sought with a large enough effect; an effect the other way counts as inactive or inconclusive); conditions: recombinant WIP1, Rhodamine-PBP phosphate fluorescence, real-time; series mostly up to 57.5 µM
In short: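 Read-out: Rhodamine-PBP fluorescence (ex 525/em 598 nm) for released Pi, read each minute for 11 min after adding 10 uM VEPPL-pS-QETFS; signal taken as f1 minus pre-substrate f0. Enzyme 5 nM WIP1 with 1 hr room-temperature compound preincubation.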

[3] = Primary qHTS for inhibitors of SARS-S pseudo-typed particle cell entry (AID 1479145); conditions: SARS-S pseudotyped particle cell entry, luciferase reporter; series mostly up to 57.1 µM; note: nearly all actives have a fitted effect of over 45% in size; note: potency is the fitted concentration of half-maximal effect
[4] = Primary qHTS for Huh7 cytotoxicity: counterscreen for inhibitors of MERS-S pseudotyped particle cell entry (AID 1479147); conditions: cell viability read-out; series mostly up to 57.1 µM; note: potency is the fitted concentration of half-maximal effect
[5] = Primary qHTS for inhibitors of MERS-S pseudo-typed particle cell entry (AID 1479149); conditions: MERS-S pseudotyped particle entry, luciferase; series mostly up to 57.1 µM; note: nearly all actives have a fitted effect of over 60% in size; note: potency is the fitted concentration of half-maximal effect
[6] = Primary qHTS for Vero E6 cytotoxicity: counterscreen for inhibitors of SARS-S pseudo-typed particle cell entry (AID 1479150); conditions: cell viability; series mostly up to 57.1 µM; note: potency is the fitted concentration of half-maximal effect
[7] = Validation qHTS assay for inhibitors of Activation Induced Cytidine Deaminase (AID): UDG Counterscreen signal (AID 1347427; active = well fitted curve in the direction sought with a large enough effect; an effect the other way counts as inactive or inconclusive); conditions: biochemical UDG counterscreen, fluorescence signal; series mostly up to 115 µM
In short: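 Fluorescence at 560 nm excitation, 665 nm emission reports UDG signal after 250 mM NaOH (2x) addition and 30 min. Enzymes (AID 1 uM, UDG 2 U/mL, at 4/3x) preincubated 10 min with compound, then 4 h with 4x 250 nM DJC20/DJC23 substrate at room temperature.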

[8] = target: Single-stranded DNA cytosine deaminase (Homo sapiens) (UniProt Q9GZX7); experiment: Validation qHTS assay for inhibitors of Activation Induced Cytidine Deaminase (AID): AID signal (AID 1347429; active = well fitted curve in the direction sought with a large enough effect; an effect the other way counts as inactive or inconclusive); conditions: Recombinant AID, FRET ssDNA deamination with UDG, fluorescence; series mostly up to 115 µM
Chain of Single-stranded DNA cytosine deaminase (Homo sapiens) (Q9GZX7 whole entry, looked up): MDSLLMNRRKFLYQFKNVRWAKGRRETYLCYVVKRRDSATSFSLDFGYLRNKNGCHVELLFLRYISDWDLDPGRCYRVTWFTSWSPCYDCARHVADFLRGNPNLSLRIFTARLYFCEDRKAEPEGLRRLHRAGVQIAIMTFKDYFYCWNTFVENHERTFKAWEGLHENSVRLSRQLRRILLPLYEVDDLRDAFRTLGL
In short: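 Compounds (final up to 114 uM) preincubated with AID plus UDG; 250 nM DJC20/DJC23 substrate mix (4x stock) added, 4 hr at room temperature, then NaOH, 30 min. Read 1 fluorescence at 540 nm excitation, 590 nm emission.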

| Compound | Potency [1] | outcome [2] | Potency [3] | Potency [4] | Potency [5] | Potency [6] | outcome [7] | outcome [8] |
| --- | --- | --- | --- | --- | --- | --- | --- | --- |
| Cc1cccc(Cc2cnc[nH]2)c1C | inactive | inactive | inactive | inactive | inactive | inactive |  |  |
| CC[C@H]1C[C@H]2[C@@H]3CCC4=CC(=O)CC[C@@H]4[C@H]3CC[C@]2(C)[C@H]1O | inactive | inactive |  | inactive |  | inactive |  |  |
| Clc1ccc(CSC(Cn2ccnc2)c2ccc(Cl)cc2Cl)cc1 (stereo unspecified) | inactive | inactive |  | inactive |  |  |  |  |
| CC1=C2[C@H]3OC(=O)[C@@H](C)[C@@H]3CC[C@@]2(C)C=CC1=O | inactive | inactive | inactive | inactive | inactive | inactive |  |  |
| CCOC(=O)C1(c2ccccc2)CCN(CCc2ccc(N)cc2)CC1 | inactive | inactive | inactive | inactive | inactive | inactive |  |  |
| O=c1n(Cl)c(=O)n(Cl)c(=O)n1Cl | inactive | inactive | inactive | inactive |  | inactive |  |  |
| O=C(O)CCCCCCNC1c2ccccc2CCc2ccccc21 |  | inactive |  |  |  |  |  |  |
| O=C(CCCN1CCC(n2c(=O)[nH]c3ccccc32)CC1)c1ccc(F)cc1 | inactive | inactive |  | inactive |  | inactive |  |  |
| COP(=O)(OC)OC=C(Cl)Cl | inactive | inactive | inactive | inactive | inactive | inactive |  |  |
| CC[C@H](O)C(C[C@H](C)N(C)C)(c1ccccc1)c1ccccc1 |  | inactive |  |  |  |  |  |  |
| Cc1ccc([N+](=O)[O-])[c]2c1[O][Hg]2 | 3980 nM (active) |  | 10000 nM (active) | 2240 nM (active) | 2820 nM (active) |  |  |  |
| CC(C)(O)C(Cl)(Cl)Cl | inactive | inactive | inactive | inactive | inactive | inactive |  |  |
| CN1C2CCC(C)(C)C1CC(OC(=O)C(O)(c1cccs1)c1cccs1)C2 (stereo unspecified) | inactive | inactive |  | inactive |  | inactive |  |  |
| C[C@@H]1O[C@@H](O[C@@H]2C=C3CC[C@@H]4[C@H](CC[C@]5(C)[C@@H](c6ccc(=O)oc6)CC[C@]45O)[C@@]3(C)CC2)[C@H](O)[C@H](O)[C@H]1O | inactive | inactive | inactive |  | inactive |  |  |  |
| C[C@]12Cc3nonc3C[C@@H]1CC[C@@H]1[C@@H]2CC[C@@]2(C)[C@H]1CC[C@]2(C)O | inactive | inactive |  | inactive |  | inactive |  |  |
| Clc1ccc(CO/N=C(\Cn2ccnc2)c2ccc(Cl)cc2Cl)c(Cl)c1 | inactive | inactive |  | inactive |  | inactive |  |  |
| CCC(=O)C(CCN(C)C)(c1ccccc1)c1ccccc1 | inactive | inactive |  | inactive |  | inactive |  |  |
| C=CCOC(Cn1ccnc1)c1ccc(Cl)cc1Cl (stereo unspecified) | inactive | inactive |  | inactive |  | inactive |  |  |
| Clc1ccc(C(OCCN2CCCCC2)c2ccccc2)cc1 (stereo unspecified) | inactive | inactive |  | inactive |  | inactive |  |  |
| C[C@H](N)[C@H](O)c1ccc(O)c(O)c1 | 2000 nM (active) | inactive | inactive | inactive | inactive | inactive |  |  |
| COc1cc(N)c(Cl)cc1C(=O)NC1CN2CCC1CC2 (stereo unspecified) |  | inactive |  |  |  |  |  |  |
| CCOC(=O)C(c1c(O)c2ccccc2oc1=O)c1c(O)c2ccccc2oc1=O |  | inactive |  |  |  |  |  |  |

| Compound | Potency [1] | outcome [2] | Potency [3] | Potency [4] | Potency [5] | Potency [6] | outcome [7] | outcome [8] |
| --- | --- | --- | --- | --- | --- | --- | --- | --- |
| CC[C@]1(O)CC[C@H]2[C@@H]3CCC4=CCCC[C@@H]4[C@H]3CC[C@@]21C | inactive | inactive | inactive | inactive | inactive | inactive |  |  |
| CNC(C)Cc1ccccc1OC (stereo unspecified) | inactive | inactive | inactive | inactive | inactive | inactive |  |  |
| O=C1CN2CCOC2(c2ccccc2Cl)c2cc(Cl)ccc2N1 (stereo unspecified) | inactive | inactive |  | inactive |  | inactive |  |  |
| CC(C)C(Br)C(=O)NC(N)=O (stereo unspecified) | inactive | inactive |  | inactive | inactive | inactive |  |  |
| CCCC[N+]1(C)[C@@H]2CC(OC(=O)[C@H](CO)c3ccccc3)C[C@H]1[C@@H]1O[C@@H]12 (stereo partly specified) | inactive | inactive | inactive | inactive | inactive | inactive |  |  |
| CC#C[C@]1(O)CC[C@H]2[C@@H]3C[C@H](C)C4=CC(=O)CC[C@]4(C)[C@H]3CC[C@@]21C | inactive | inactive | 20000 nM (active) | inactive |  | inactive |  |  |
| CCN(CC)Cc1nccn1-c1ccc([N+](=O)[O-])cc1C(=O)c1ccccc1Cl | inactive | inactive |  | inactive | inactive | inactive |  |  |
| NC(=O)OCCCc1ccccc1 | inactive | inactive | inactive | inactive | inactive | inactive |  |  |
| N#Cc1nn(-c2c(Cl)cc(C(F)(F)F)cc2Cl)c(N)c1S(=O)C(F)(F)F (stereo unspecified) | inactive | inactive | inactive | inactive |  | inactive |  |  |
| CN(C)C(=S)SSC(=S)N(C)C | inactive | inactive | 708 nM (active) | 891 nM (active) | inactive | 891 nM (active) |  |  |
| c1ccc2c(c1)Sc1ccccc1N2CC1CN2CCC1CC2 (stereo unspecified) | inactive | inactive |  |  |  | inactive |  |  |
| CCOC(=O)c1ncn2c1CN(C)C(=O)c1c(I)cccc1-2 | inactive | inactive |  | inactive |  | inactive |  |  |
| C[C@]12CC[C@H](O)CC1=CC[C@@H]1[C@@H]2CC[C@]2(C)C(=O)CC[C@@H]12 | inactive | inactive | inactive | inactive | inactive | inactive |  |  |
| C[C@@H]1CN(C2CCC(C#N)(c3ccc(F)cc3)CC2)CC[C@]1(C(=O)O)c1ccccc1 (stereo partly specified) | inactive | inactive |  | inactive | inactive | inactive |  |  |
| CC(Cc1ccccc1)NCCCCl (stereo unspecified) | inactive | inactive |  | inactive | inactive | inactive |  |  |
| O=C(O)c1nn(Cc2ccc(Cl)cc2Cl)c2ccccc12 |  |  |  |  |  |  | inactive | inactive |
| O=S1(=O)OC(c2ccc(O)cc2)(c2ccc(O)cc2)c2ccccc21 |  |  | inactive | inactive | inactive | inactive |  |  |
| O=C(CCCN1CCN(c2ccccn2)CC1)c1ccc(F)cc1 |  |  | inactive | inactive | inactive | inactive |  |  |
| CCOc1c(N2CCOCC2)cnn(C)c1=O |  |  | inactive | inactive | inactive | inactive |  |  |
| C[N+]12CCC(CC1)C(OC(=O)C(O)(c1ccccc1)c1ccccc1)C2 (stereo unspecified) |  |  | inactive | inactive | inactive | inactive |  |  |
| NC1=NCC2c3ccccc3Cc3ccccc3N12 (stereo unspecified) |  |  | inactive | inactive | inactive | inactive |  |  |
| CCN(CC)C(=O)N1CCN(C)CC1 |  |  | inactive | inactive | inactive | inactive |  |  |

Source: PubChem BioAssay (NCATS)
